PubChem BioAssay (NCI)
“And” between values parts separate entries of the source, which are not always exact repeats. Equal entries are not always repeated. This is part of a sample that, as a whole, favours compounds with a hit. Of some 83,000 tested, about 20% had one in any assay.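 Cells were grown in 96-well plates and exposed to the test compound at a single concentration for 48 hours; results are reported as percent growth, with values below 10 considered active.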 The source made the active and inactive calls.

system: MDA-MB-468 breast; assay: NCI-60 one-dose screen, 48 h (100 = growth as untreated, 0 = no growth, -100 = all killed); details: 10 µM unless noted
Method: Growth inhibition of the MDA-MB-468 human Breast tumor cell line is measured as a screen for anti-cancer activity. Cells are grown in 96 well plates and exposed to the test compound for 48 hours. Compounds are tested at a single concentration, which is 10^-5 M for most compounds. The reported endpoint is percent growth (GI% or GIPRCNT), where numbers from 0 - 100% represent growth inhibition, and numbers from -100% - 0 represent cell death. For example, a value of 40 represents 60% growth inhibition. A value of 0 means no net growth occurred over the course of the experiment. A value of -40 indicates 40% of cells at the beginning of the experiment died by the end of the experiment. A value of -100 means all cells are dead at the end of the experiment.
NCI-60 Human Tumor Cell Lines Screen was performed using the standard one-dose NCI protocol, which is described in more detail at https://dtp.cancer.gov/discovery_development/nci-60/default.htm.
Compounds with GIPRCNT values below 10 were considered active. Activity score was based on GIPRCNT using the following formula: […]
Score is 0 for GIPRCNT values of 100 or above, 50 for GIPRCNT values of 0, and 100 for GIPRCNT values of -100.

Q: How did the growth turn out when `Clc1ccc(/C=C/c2ccc3ccccc3n2)cc1` was run?
A: -11.4% (active) and 73.5% (inactive) and 80.5% (inactive)

Q: For `C/C(=N\Nc1ccc2ccccc2n1)c1ccccn1`, which growth is on record?
A: -36.1% (active)

Q: `O=C(Cc1nc2ccc([N+](=O)[O-])cc2nc1CC(=O)c1cccnc1)c1cccnc1` was tested. Which growth did it give?
A: 75.7% (inactive)

Q: Which growth does the source give for `CCCCCCc1nc2nc(Cl)c(Cl)nc2[nH]1` here?
A: 31.1% (inactive)

Q: How did the growth turn out when `COc1ccc(-c2nc3cc(C(=O)NCc4ccccc4)ccc3n2C2CCCCC2)cc1` was run?
A: 98.4% (inactive)

Q: With `Nc1nc(=S)ss1` as the molecule, how does the growth read?
A: 101% (inactive)

Q: Which growth does the source give for `COC1/C=C/OC2(C)Oc3c(C)c(O)c4c(O)c(c(/C=N/Nc5ccc([N+](=O)[O-])cc5[N+](=O)[O-])c(O)c4c3C2=O)NC(=O)C(C)=C/C=C/C(C)C(O)C(C)C(O)C(C)C(OC(C)=O)C1C` (stereo not given) here?
A: -54.5% (active)

Q: Which growth does the source give for `Cn1ccnc1C(=O)/C=C/c1ccc(CC(=O)NC2CCCCC2)cc1` here?
A: -6.65% (active)

Q: `CCOC(=O)c1c2c(n3ccc(NC(=O)CCN4CCCCC4)cc13)C(=O)c1ncccc1C2=O` was tested. Which growth did it give?
A: 83.1% (inactive)

Q: How did the growth turn out when `CCCCCCNC(=O)Oc1ccc(/C(=C(/C)c2ccc(Cl)cc2)c2ccc(OCCN3CCCCCC3)cc2)cc1` was run?
A: 35.9% (inactive)

Q: How did the growth turn out when `Cn1cc(-c2nnc(N)nc2-c2cn(C)c3ccc(F)cc23)c2cc(F)ccc21` was run?
A: 99.8% (inactive)

Q: How did the growth turn out when `Cc1ccc(C(=O)NN2C(=O)CSC2c2ccc(Cl)cc2)cn1` (stereo not given) was run?
A: 110% (inactive)

Q: For `Cn1c2c(cc(S(=O)(=O)c3ccccc3)c1=O)CCc1c-2cnn1-c1cccc(Cl)c1`, which growth is on record?
A: 67% (inactive)

Q: For `Nc1ncnc(Nc2ccc(C(F)(F)F)cc2)n1`, which growth is on record?
A: 108% (inactive)

Q: How did the growth turn out when `CCCCCCCCCCCC(=O)C(CCCCCCCCCC)C(=O)Nc1ccccc1` (stereo not given) was run?
A: 109% (inactive)

Q: With `COc1ccc(-c2csc(N(C(=O)N3CCN(c4cc5c(cc4F)c(=O)c(C(=O)O)cn5C4CC4)CC3)c3ccccc3)n2)cc1` as the molecule, how does the growth read?
A: 7.88% (active)

Q: `Cc1ccc2c(c1)C(=O)/C(=C/c1c[nH]c3ccccc13)S2` was tested. Which growth did it give?
A: 17.8% (inactive)

Q: With `CCN1CCN(C(=S)SCC(=O)Nc2nc3ccc(C)cc3s2)CC1` as the molecule, how does the growth read?
A: 104% (inactive)

Q: For `N#Cc1cnc2ccc(-c3cnc(N)nc3)cc2c1N1CCc2cc(F)c(Cl)cc21`, which growth is on record?
A: -38.1% (active)

Q: For `Cc1ccc(C(=O)/C(=C\c2ccc([N+](=O)[O-])cc2)S(=O)Cc2ccc(Cl)cc2)cc1` (stereo not given), which growth is on record?
A: 24.3% (inactive)

Q: With `CC(C)CC(CC1=CCC2CC1C2(C)C)C1=C(O)C(C)(C)C(=O)C(C)(C)C1=O` (stereo not given) as the molecule, how does the growth read?
A: 6.32% (active)

Q: How did the growth turn out when `Brc1cccc(-c2cc(-c3cnc4c(c3)OCCO4)n[nH]2)c1` was run?
A: 7.76% (active)

Q: For `OCCNCCNC(Cc1ccc(Cl)cc1)c1ccccc1` (stereo not given), which growth is on record?
A: 86.4% (inactive)

Q: Which growth does the source give for `CC(=O)Oc1c(C)c(OC(C)=O)c2c(c1C(C)=O)OC1CC(=O)C(C(C)=O)=C(O)C21C` (stereo not given) here?
A: 90.1% (inactive)

Q: For `COc1ccc(N2CCN(c3ccc(NC4=C(Cl)C(=O)c5ncccc5C4=O)cc3)CC2)cc1`, which growth is on record?
A: -53.9% (active)

Q: For `CCOC(=O)Nc1cc2c(c(N)n1)N=C(c1ccccc1)CO2`, which growth is on record?
A: 2.06% (active)

Q: For `COC(=O)Nc1nc2ccc(C(=O)c3cccc(I)c3)cc2[nH]1`, which growth is on record?
A: 2.93% (active)

Q: For `Clc1ccc(/C=C/c2ccccn2)c(Cl)c1`, which growth is on record?
A: 29.3% (inactive)

Q: Which growth does the source give for `O=C1c2ccccc2OC=C(c2ccccc2)N1CCCCNc1ccc(S(=O)(=O)Nc2ncccn2)cc1` here?
A: 103% (inactive)

Q: `O=C1/C(=C/c2ccc(O)cc2)COc2ccc(O)c(O)c21` was tested. Which growth did it give?
A: -2.18% (active)

Q: `CCn1c(SCC(=O)Nc2cccc(C(=O)/C=C/c3ccc(Br)cc3)c2)nc2ccccc2c1=O` was tested. Which growth did it give?
A: 86.6% (inactive)

Q: How did the growth turn out when `N/C(=N\c1nc2c(Cl)cc(Cl)cc2s1)C(Cl)(Cl)Cl` was run?
A: -48.6% (active)

Q: How did the growth turn out when `CC1(C)S[C@@H]2[C@H](NC(=O)[C@H](C(=O)O)c3cccs3)C(=O)N2[C@H]1C(=O)O` was run?
A: 102% (inactive)

Q: For `COc1cccc(/C=C2\SC(N3CCN(c4ccccn4)CC3)=NC2=O)c1`, which growth is on record?
A: 101% (inactive)

Q: How did the growth turn out when `CCN1C[C@@H](C)n2c(c(O)c3c(=O)n(Cc4ccc(F)c(Cl)c4)nc(C(=O)NC)c32)C1=O` was run?
A: 45% (inactive)

Q: For `Cc1cn(C)cn1`, which growth is on record?
A: 112% (inactive)

Q: For `COc1cc(-c2cc(=O)oc3cc(O)ccc23)cc(OC)c1OC`, which growth is on record?
A: 74.2% (inactive)

Q: For `CCCCCCNC(=O)c1cc(NCc2cc(O)ccc2O)ccc1O`, which growth is on record?
A: 65.6% (inactive)

Q: With `CC(=O)N1N=C(CCC(=O)c2nc3ccc([N+](=O)[O-])cc3[nH]2)OC1c1ccc(O)cc1` (stereo not given) as the molecule, how does the growth read?
A: 108% (inactive)

Q: For `CCN(CC)CCNC(=O)C(F)(F)C(F)(F)C(F)(F)F`, which growth is on record?
A: 105% (inactive)
